Results on 5 compounds are retold here after PubChem BioAssay.

Assay [1] in a line: compounds binding Alexa647 anti-His antibody – biochemical, small-molecule microarray, 635 nm fluorescence, artefact control for SMM control protein annotation, primary screen (AID 1128).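 Also: score merges feature fluorescence with signal-to-noise for each printed compound spot.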 Conditions: higher = more signal.
The subject of assay [2] is Human papillomavirus type 1a E7 protein (residues 1-88). The assay is described as follows: HPV1a E7 small-molecule binders, primary screen, biochemical, small-molecule microarray, residues 1-88, 635 nm (AID 1129). Conditions: small-molecule microarray binding, fluorescence 635 nm; higher = more signal.
Assay [3] concerns the target Focal adhesion kinase 1 (Homo sapiens) (UniProt Q05397). Briefly: PTK2 protein binding on printed compound slides – biochemical, small-molecule microarray, 635/667 nm fluorescence, BSA, DTT, primary screen (AID 1130).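 Also: composite of spot emission at 667 nm and signal to noise over triplicate slides.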 Conditions: 635 nm fluorescence, higher = more signal.
Assay [4] has as its system Fibrinogen (Alexa647-labelled). The assay is described as follows: Alexa647-fibrinogen binding to printed small molecules – biochemical, small-molecule microarray, 635/667 nm fluorescence, artefact control for SMM control-protein annotation, profiling panel (AID 1131).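 Also: z-score merges 667 nm fluorescence with per-spot signal-to-noise over triplicate slides.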 As to conditions: fibrinogen-A647 binding fluorescence, higher = more signal.
The target of assay [5] is Follistatin (Homo sapiens) (UniProt P19883). Briefly: FST protein binding to printed compounds – biochemical, small-molecule microarray, 635/667 nm fluorescence, primary screen (AID 1132). As to conditions: 635 nm fluorescence, higher = more signal.
Chain of Follistatin (Homo sapiens) (P19883 whole entry, looked up): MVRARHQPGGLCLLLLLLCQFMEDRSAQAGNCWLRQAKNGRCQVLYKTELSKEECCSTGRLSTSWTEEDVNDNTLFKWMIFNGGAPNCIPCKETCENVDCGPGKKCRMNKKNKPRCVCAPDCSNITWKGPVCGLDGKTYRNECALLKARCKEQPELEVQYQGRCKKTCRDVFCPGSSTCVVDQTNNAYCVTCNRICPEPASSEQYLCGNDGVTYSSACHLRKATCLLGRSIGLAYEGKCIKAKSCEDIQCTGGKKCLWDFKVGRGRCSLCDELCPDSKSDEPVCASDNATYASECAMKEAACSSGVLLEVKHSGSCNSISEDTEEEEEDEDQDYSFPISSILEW
In assay [6] the target is Fibroblast growth factor 2 (Homo sapiens) (UniProt P09038). The assay is described as follows: basic fibroblast growth factor binding to printed compounds – biochemical, small-molecule microarray, 635/667 nm fluorescence, primary screen (AID 1133). As to conditions: FGF2, fluorescence 635/667, higher = more signal.
Chain of Fibroblast growth factor 2 (Homo sapiens) (P09038 whole entry, looked up): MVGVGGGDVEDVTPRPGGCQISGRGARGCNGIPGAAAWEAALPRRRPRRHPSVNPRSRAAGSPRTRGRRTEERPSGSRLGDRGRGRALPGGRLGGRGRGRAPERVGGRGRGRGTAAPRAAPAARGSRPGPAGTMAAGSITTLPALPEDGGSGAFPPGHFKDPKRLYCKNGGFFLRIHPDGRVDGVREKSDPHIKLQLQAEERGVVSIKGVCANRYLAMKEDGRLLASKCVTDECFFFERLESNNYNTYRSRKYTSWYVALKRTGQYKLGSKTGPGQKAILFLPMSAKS
A short description of assay [7]: JC-1 mitochondrial potential readout, lung cancer cells – cell-based, A549, JC-1 fluorescence, basal, 24 h, 100 nL, profiling panel (AID 1138).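 Also: A549 lung adenocarcinoma cells under basal conditions with no added stimulus; test concentration not given here.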 Conditions: higher = more signal.
A further assay has as its system Lefty1. The assay is described as follows: Lefty1 protein binding to printed compounds – biochemical, small-molecule microarray, 635/667 nm fluorescence, primary screen (AID 1139). As to conditions: fluorescence 635/667, higher = more signal.
The test system of assay [8] is wheat germ agglutinin (Triticum aestivum), Alexa647-labelled. The assay is described as follows: Alexa647-WGA lectin binding to printed small molecules – biochemical, small-molecule microarray, 635/667 nm fluorescence, artefact control for SMM control-protein annotation, profiling panel (AID 1140).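 Also: score merges 667 nm feature emission with signal to noise over triplicate slides.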 Conditions: WGA-A647 binding, 635 nm fluorescence, higher = more signal.

For assay [9], the target named is Luciferin 4-monooxygenase (Photinus pyralis) (UniProt P08659). Briefly: inhibition of purified Photinus pyralis luciferase – biochemical, luminescence, purified enzyme, 2006 set, primary screen (AID 1141).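 Also: cell-free assay with purified firefly luciferase at 100 ng per well in PBS; test concentration not given here.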 Conditions: purified firefly luciferase, SteadyGlo luminescence, 30 min; higher = more signal, called active from +8 up or from −8 down.
Chain of Luciferin 4-monooxygenase (Photinus pyralis) (P08659 whole entry, looked up): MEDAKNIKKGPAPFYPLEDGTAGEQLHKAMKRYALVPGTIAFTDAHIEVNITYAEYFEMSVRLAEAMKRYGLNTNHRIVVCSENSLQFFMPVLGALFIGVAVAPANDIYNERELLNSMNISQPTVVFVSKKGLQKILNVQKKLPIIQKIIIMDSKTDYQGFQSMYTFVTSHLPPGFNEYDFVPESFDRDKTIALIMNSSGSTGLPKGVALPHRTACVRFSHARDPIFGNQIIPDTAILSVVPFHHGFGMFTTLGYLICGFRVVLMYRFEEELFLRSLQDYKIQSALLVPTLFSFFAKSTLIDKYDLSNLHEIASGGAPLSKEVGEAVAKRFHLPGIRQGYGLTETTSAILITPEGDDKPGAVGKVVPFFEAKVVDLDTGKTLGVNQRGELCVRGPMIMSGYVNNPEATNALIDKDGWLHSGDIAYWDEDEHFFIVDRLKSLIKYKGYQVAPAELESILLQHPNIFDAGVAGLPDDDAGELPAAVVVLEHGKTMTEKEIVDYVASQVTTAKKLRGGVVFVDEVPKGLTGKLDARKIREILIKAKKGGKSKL
Assay [10] has as its system Wnt5a (protein binding on small-molecule microarray). The assay is described as follows: small molecules binding Wnt5a protein – biophysical, small-molecule microarray, 635/667 nm fluorescence, primary screen (AID 1142).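 Also: fluorescence read at 667 nm with signal to noise per printed feature.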 Conditions: 635 nm fluorescence, higher = more signal.
Assay [11] can be described thus: ATP-based viability of Huh7 replicon cells – cell-based, CellTiter-Glo luminescence, basal, 48 h, cytotoxicity control for HCV replication inhibitor project, primary screen (AID 1143).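 Also: Huh7 hepatoma cells carrying a hepatitis C replication reporter with no stimulus; test concentration not given here.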 Conditions: higher = more signal, called active from +8 up or from −8 down. On the technique in general: Replicon systems follow genome replication, usually without infectious particles.

Assay [12] in a line: Pseudomonas biofilm growth suppression – PAO1 strain, BacTiter-Glo luminescence, LB-PBS, primary screen (AID 1144). Conditions: P. aeruginosa PAO1 biofilm, 12 h, higher = more signal.
A short description of assay [13]: basal CRE-LacZ reporter activity in PC12 – cell-based, unstimulated, primary screen (AID 1145). As to conditions: no forskolin, luminescence, 4.5 h, higher = more signal, called active from +8 up or from −8 down.
A short description of assay [14]: forskolin-driven CRE-LacZ activity in PC12 – cell-based, CRE-LacZ reporter, forskolin-stimulated, primary screen (AID 1146).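 Also: PC12 cells with 6xCRE LacZ reporter stimulated by forskolin 10 µM; beta-galactosidase reporter signal reflecting CREB driven transcription.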 Conditions: luminescence, 4.5 h, higher = more signal, called active from +8 up or from −8 down.
Assay [15] deals with Streptavidin (Streptomyces avidinii) (UniProt P22629). Briefly: compounds binding control protein streptavidin – biophysical, small-molecule microarray, 635/667 nm fluorescence, artefact control for SMM compound annotation, primary screen (AID 1147).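 Also: signal reflects streptavidin binding to arrayed compounds as a control protein.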 Conditions: higher = more signal.
Chain of Streptavidin (Streptomyces avidinii) (P22629 whole entry, looked up): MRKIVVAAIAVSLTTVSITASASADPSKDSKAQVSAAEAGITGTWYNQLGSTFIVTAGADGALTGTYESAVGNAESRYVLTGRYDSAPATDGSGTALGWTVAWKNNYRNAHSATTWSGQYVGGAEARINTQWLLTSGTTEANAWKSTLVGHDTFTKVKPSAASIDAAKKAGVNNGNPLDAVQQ
A short description of assay [16]: probe aInhba binding on compound microarray – biochemical, small-molecule microarray, 635/667 nm fluorescence, primary screen (AID 1148).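 Also: score merges 667nm spot fluorescence with signal-to-noise for antibody binding to printed compounds.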 Conditions: higher = more signal.
Assay [17] deals with Torsin-1A (Homo sapiens) (UniProt O14656). The assay is described as follows: TOR1A wild-type binding on microarray – cell lysate, small-molecule microarray, lysate, 635/667 nm, primary screen (AID 1149). Conditions: COS7 hTOR1A-WT lysate, 635 nm fluorescence, higher = more signal.
Chain of Torsin-1A (Homo sapiens) (O14656 whole entry, looked up): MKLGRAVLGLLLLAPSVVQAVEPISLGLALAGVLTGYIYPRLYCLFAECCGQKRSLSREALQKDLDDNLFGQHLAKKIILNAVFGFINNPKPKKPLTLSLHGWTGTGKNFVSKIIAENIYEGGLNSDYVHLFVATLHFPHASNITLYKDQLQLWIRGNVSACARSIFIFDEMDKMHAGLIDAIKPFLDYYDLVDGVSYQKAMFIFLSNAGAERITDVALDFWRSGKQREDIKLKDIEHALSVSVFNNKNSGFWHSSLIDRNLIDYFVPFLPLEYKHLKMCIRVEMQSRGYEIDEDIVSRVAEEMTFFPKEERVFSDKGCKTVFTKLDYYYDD
Assay [18] has the same target. Briefly: torsin A mutant lysate binding on microarrays – cell lysate, small-molecule microarray, COS7 lysate, 635/667 nm fluorescence, primary screen (AID 1150).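 Also: score pools 667 nm emission and signal to noise measuring lysate protein binding.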 Conditions: COS7 hTOR1A mutant lysate, 635 nm fluorescence, higher = more signal.
Assay [19] deals with Sonic hedgehog protein (Shh). Briefly: Sonic hedgehog microarray binding compounds – biochemical, small-molecule microarray, 635/667 nm fluorescence, primary screen (AID 1151).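 Also: Shh protein binding to compounds spotted on small-molecule microarray slides; score combines spot fluorescence intensity with signal-to-noise across triplicate slides.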 Conditions: 635 nm fluorescence, higher = more signal.

Structures are written as SMILES. Activity calls are given as the source filed them. Unless noted, no rule for the calls is given here.

Chain of Focal adhesion kinase 1 (Homo sapiens) (Q05397 whole entry, looked up): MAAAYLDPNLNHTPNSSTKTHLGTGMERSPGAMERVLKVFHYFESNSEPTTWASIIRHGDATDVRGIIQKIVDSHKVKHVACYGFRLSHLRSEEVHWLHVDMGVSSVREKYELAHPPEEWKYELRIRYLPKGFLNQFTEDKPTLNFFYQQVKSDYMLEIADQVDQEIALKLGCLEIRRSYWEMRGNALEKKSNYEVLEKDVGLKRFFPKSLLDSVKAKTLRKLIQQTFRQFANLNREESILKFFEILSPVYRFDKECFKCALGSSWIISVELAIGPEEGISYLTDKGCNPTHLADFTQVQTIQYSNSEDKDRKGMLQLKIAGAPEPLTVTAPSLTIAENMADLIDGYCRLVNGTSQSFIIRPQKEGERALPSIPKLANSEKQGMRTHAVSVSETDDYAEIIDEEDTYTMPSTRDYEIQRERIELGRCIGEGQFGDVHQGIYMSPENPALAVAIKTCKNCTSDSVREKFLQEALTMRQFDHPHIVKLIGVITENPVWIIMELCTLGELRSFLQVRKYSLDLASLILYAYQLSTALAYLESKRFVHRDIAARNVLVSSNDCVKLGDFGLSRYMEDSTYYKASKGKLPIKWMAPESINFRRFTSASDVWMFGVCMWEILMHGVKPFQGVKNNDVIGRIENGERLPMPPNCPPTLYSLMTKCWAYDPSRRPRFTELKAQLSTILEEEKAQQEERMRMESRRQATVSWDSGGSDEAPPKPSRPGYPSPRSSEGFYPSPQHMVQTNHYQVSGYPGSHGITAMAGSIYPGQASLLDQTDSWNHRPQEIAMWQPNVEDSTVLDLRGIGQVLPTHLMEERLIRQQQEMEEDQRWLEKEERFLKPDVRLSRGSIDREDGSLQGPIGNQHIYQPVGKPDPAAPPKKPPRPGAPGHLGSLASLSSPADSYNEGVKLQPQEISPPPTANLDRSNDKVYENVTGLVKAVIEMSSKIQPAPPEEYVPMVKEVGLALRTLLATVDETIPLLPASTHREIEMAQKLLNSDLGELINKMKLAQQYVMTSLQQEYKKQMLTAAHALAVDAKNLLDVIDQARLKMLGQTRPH

For `CCOC(=O)[C@H](Cc1ccccc1)NC(=O)CCC1CC(OC(=O)NCCc2ccc(F)cc2)CC2(CCCC(COC(=O)NCc3ccccc3)O2)O1` (stereo not given in full), the composite z-score in [1] worked out at 0.704; in [2] it was 1.04; in [3] it was 0.254; in assay [4] it was 0.282; in [5], 0.63; in [6] it was 0.473. The composite z-score with Lefty1 is 0.833; in assay [8] it was 0.115; in assay [10], 0.0738; in assay [15], 0.606; in assay [16] it was 0.0074; in the assay with Torsin-1A (Homo sapiens) [17] it was 0.409. The composite z-score came out at 0.129 in the assay with Torsin-1A (Homo sapiens) [18] and 0.952 in assay [19]. Besides, the z-score in assay [7] is 0.216; in assay [9], 0.877 (inactive); in assay [11], -0.471 (inactive); in assay [12], 0.0402 (inactive); in assay [13] it was 0.824 (inactive); in assay [14] it was 1.63 (inactive).
Turning to `CCC=CCCC(OC(=O)c1ccc(Br)cc1)C1=CCCCC1=O` (stereo not given), the composite z-score in assay [1] was 0.164; in [2], 1.17; in assay [3] it was 0.408; in assay [4], -0.997; in assay [5] it was 1.11; in assay [6], 0.584. Further, the composite z-score in the assay with Lefty1 is 0.876; in assay [8], 0.485; in [10] it was -0.0451; in assay [15], 0.148; in assay [16], -0.195; in the assay with Torsin-1A (Homo sapiens) [17] it was 1.08. Further, the figures for the composite z-score (with Torsin-1A (Homo sapiens) [18]; in [19]) were 1.87 and 1.46, respectively. The z-score is -0.158 in [7]; 0.0771 (inactive) in [9]; -1.29 (inactive) in assay [11]; 1.45 (inactive) in assay [12]; -0.158 (inactive) in assay [13]; 3.09 (inactive) in assay [14].
As to `CON=C[C@@H](NS(=O)(=O)c1ccc(C)cc1)[C@H](C)C=CCC(=O)OC`, the composite z-score is 0.4 in assay [1]; -1.15 in assay [2]; 0.438 in assay [3]; -0.717 in assay [4]; 0.718 in [5]; 0.747 in [6]. Besides, the composite z-score is 0.585 in the assay with Lefty1; -0.35 in assay [8]; 0.0181 in assay [10]; 0.188 in assay [15]; -0.128 in [16]; 0.379 with Torsin-1A (Homo sapiens) [17]. For the same compound, the composite z-score with Torsin-1A (Homo sapiens) [18] is -0.199; in assay [19], 0.779. The z-score in assay [7] is 0.764; in assay [9], -0.42 (inactive); in assay [11], 0.319 (inactive); in [12], -0.357 (inactive); in assay [13], 0.173 (inactive); in [14] it was -0.196 (inactive).
On to `CO[C@@H]1COC(=O)[C@@H](C)NC(=O)CC=C[C@@H](C)[C@H](NS(=O)(=O)c2ccc(C)cc2)COC(=O)[C@H](C)NC(=O)CC=C[C@H]1C`, for which the composite z-score was -0.0135 in [1]; -0.693 in assay [2]; -0.0691 in assay [3]; -0.965 in assay [4]; 0.848 in assay [5]; 0.0303 in assay [6]. In addition, the composite z-score was 0.895 in the assay on Lefty1; -0.694 in [8]; -0.0222 in assay [10]; -0.967 in [15]; -0.218 in assay [16]; 1.31 with Torsin-1A (Homo sapiens) [17]. Further, the figures for the composite z-score (with Torsin-1A (Homo sapiens) [18]; in [19]) were 0.584 and 1.33, respectively. The z-score in [7] was 1.07; in assay [9], -1.15 (inactive); in [11], 0.806 (inactive); in assay [12], 0.829 (inactive); in [13], 0.881 (inactive); in [14], -0.314 (inactive).
For the compound `CC(CCN1CCCc2nc(C)c(C)cc21)=NOC(C)CN1CCCCc2nc(C)c(C)cc21` (stereo not given), the composite z-score came out at 0.363 in assay [1]; 1.2 in assay [2]; 0.687 in assay [3]; 0.567 in [4]; 1.27 in [5]; 0.785 in assay [6]. The composite z-score was 0.91 in the assay with Lefty1; 0.829 in assay [8]; 0.277 in assay [10]; 0.666 in assay [15]; 0.0074 in [16]; -0.109 in the assay with Torsin-1A (Homo sapiens) [17]. Besides, the figures for the composite z-score (in the assay with Torsin-1A (Homo sapiens) [18]; in [19]) were 0.631 and 1.05, respectively. Besides, the z-score in assay [7] was 0.539; in assay [9] it was -0.0922 (inactive); in assay [11] it was -0.466 (inactive); in [12], -0.624 (inactive); in assay [13], -0.31 (inactive); in assay [14], 0.527 (inactive).
